# In PubChem BioAssay AID686940 (The Scripps Research Institute Molecular Screening Center, 2013):
# About 2,600 (0.7%) of roughly 370,000 compounds were called active. The sample holds actives, similar compounds and a random draw of the others, so the mix is not that of the screen. Values without a mark were called inactive.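 Rule for the calls: active = inhibition above a per-plate cutoff, mean inhibition of test wells between control levels plus 3 SD (cut at about 38% in these data); inactive = the rest.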
# Target: COUP transcription factor 2 (Homo sapiens) (UniProt P24468)
# Assay: COUP-TFII reporter suppression in human cells – cell-based, luciferase reporter, HEK293T, luminescence, primary screen (AID 686940);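 note: cells cotransfected with COUP-TFII expression vector driving the NGFI-A reporter; 0% = median of COUP-TF2 test wells and 100% = reporter-only cells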
# Conditions: HEK293T NGFI-A luciferase reporter, at 8.6 µM, stronger effect = higher value
# Sequence of COUP transcription factor 2 (Homo sapiens) (P24468 whole entry, looked up): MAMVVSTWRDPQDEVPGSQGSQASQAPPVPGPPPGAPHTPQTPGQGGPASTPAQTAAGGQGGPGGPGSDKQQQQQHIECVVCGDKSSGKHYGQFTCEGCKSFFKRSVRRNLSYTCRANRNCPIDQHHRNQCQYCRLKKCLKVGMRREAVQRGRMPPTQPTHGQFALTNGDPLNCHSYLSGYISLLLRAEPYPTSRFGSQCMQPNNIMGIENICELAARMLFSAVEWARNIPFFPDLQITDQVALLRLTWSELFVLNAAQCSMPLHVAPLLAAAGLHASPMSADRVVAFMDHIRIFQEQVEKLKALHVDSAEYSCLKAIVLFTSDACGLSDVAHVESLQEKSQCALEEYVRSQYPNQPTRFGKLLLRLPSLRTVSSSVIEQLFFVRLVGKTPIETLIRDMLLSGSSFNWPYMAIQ
row,Compound,inhibition
1,CCOc1ccc(NS(=O)(=O)c2ccc(Cl)c(C(=O)N(C)Cc3cccnc3)c2)cc1,-10.5%
2,Cc1cc(C(=O)COC(=O)C2CC2)c(C)n1-c1ccc(F)cc1,56.4% (active)
3,COCCCNC(=O)C[C@H]1C[C@@]2(C(=O)OC)C(=C[C@H](C(C)(C)C)O[C@@H]2C)N(Cc2ccc(Cl)cc2Cl)C1=O,6.74%
4,COc1ccc(Nc2ncnc3ccc(Br)cc23)c(OC)c1,39.9% (active)
5,c1ccc(Cc2ccc(OCCn3ccnc3)cc2)cc1,54.5% (active)
6,O=C1CC[C@@]23CCCN2C(=O)CCC[C@H]3[C@H]1Cc1ccccc1,-3.33%
7,COP(=O)(O)CNC(=O)OCc1ccccc1,-0.48%
8,CCOC(=O)C1=C(c2ccc(OC)cc2)C(=O)c2ccccc2C1=O,74.4% (active)
9,O=C(c1cccc(C(F)(F)F)c1)N1CC[C@H]2[C@H](CCCN2Cc2cc(F)cc(F)c2)C1,2.53%
10,Cc1ccc(-n2c(COc3ccccc3)nnc2SCC(=O)Nc2ccc3c(c2)OCCO3)cc1,9.88%
11,N#CC(C#N)=CN=c1ccn(Cc2ccc(Cl)cc2Cl)cc1,41.5% (active)
12,Cc1cc(OCc2ccc(C(=O)Nc3ccc(C(=O)O)cc3)o2)ccc1Cl,10.7%
13,C[C@@H]1ON(C)[C@H]2C[C@H]3c4[nH]c5cccc(-c6ccc7c(c6)OCO7)c5c4CCN3C[C@@H]12,-15.3%
14,CC(C)C(C#CC1CC1)N(Cc1ccc2c(c1)OCO2)C(N)=NC(=O)/C=C/c1cccc(C(F)(F)F)c1 (stereo not drawn),-0.2%
15,Cc1ccc(Cn2cc(CN3[C@@H](CC(C)C)COc4ccc(Cl)cc4S3(=O)=O)nn2)cc1,-4.67%
16,O=C1CCC2(CCC(c3ccc(Cl)cc3)CC2)N1CCO (stereo not drawn),20.9%
17,Cc1nn(CC(=O)N2CCCCC2)c(=O)c2nn(-c3ccccc3)c(C)c12,-1.99%
18,CCCCCCN1CCS(=O)(=O)N(Cc2ccc(C(F)(F)F)cc2)C(C(=O)OC)C1 (stereo not drawn),1.89%
19,CSc1nccc(NC(=O)c2ccc(C(C)(C)C)cc2)n1,64.5% (active)
20,O=C(Nc1ccc(F)cc1)Nc1nnc([C@H]2C[C@H](O)[C@@H](CO)O2)s1,-2.93%
21,COC(=O)[C@]12C[C@H](CC(=O)N3CCOCC3)C(=O)N(Cc3ccc(Cl)cc3Cl)C1=C[C@H](COCc1ccccc1)O[C@@H]2C,-11.3%
22,S=c1c2[nH]cnc2ncn1CCSc1ncnc2nc[nH]c12,3.01%

row,Compound,inhibition
1,CCn1c(NCCc2ccc(OC)c(OC)c2)nc2c1c(=O)n(C)c(=O)n2C,-1.49%
2,O=C(CC(O)(C(F)(F)F)C(F)(F)F)Nc1ccc(Cl)c(Cl)c1,74.9% (active)
3,COC(=O)C1CN(CC(C)C)CCS(=O)(=O)N1Cc1ccc(C)cc1 (stereo not drawn),0.94%
4,O=C(NC1CCCCN(Cc2cccc(C(F)(F)F)c2)C1=O)c1ccccc1I (stereo not drawn),22.4%
5,O=C(NCc1ccc(Cl)cc1)C1CCCN(c2nc3ccccc3o2)C1 (stereo not drawn),18.9%
6,COc1ccc(/C=C2\CC3(OC(C)=O)CCCN2C3)cc1 (stereo not drawn),-13.1%
7,COc1cc(C(=O)OCCCN2CCOCC2)cc(OC)c1OC,-1.26%
8,O=C(NCc1cccs1)C1CCCN(S(=O)(=O)c2ccc([N+](=O)[O-])cc2)C1 (stereo not drawn),-10.3%
9,CCc1ccc(-c2nn(-c3ccccc3)cc2CSC(=N)N)cc1,-5%
10,COc1ccc(NC(=O)C2(C)Cc3c(-c4cccc(NC(C)=O)c4)ccnc3O2)cc1OC (stereo not drawn),-4.02%
11,COc1ccc(NC(=O)C2Cc3c(-c4ccc(Cl)cc4)ccnc3O2)cc1 (stereo not drawn),5.98%
12,C=CCN1[C@@H](Cc2ccccc2)COc2cccc(N3CCSCC3)c2S1(=O)=O,5.82%
13,CCn1c(=O)n2n(c1=O)[C@@]1(C=C3CCCC[C@H]32)N=C(NC(=O)c2ccccc2)N(Cc2ccccc2)[C@H]1Cc1ccccc1,22.3%
14,C=CCC1(CC=C)CCCN1C(=O)c1cc(COc2ccc(-n3cncn3)cc2)on1,53% (active)
15,CCOC(=O)C1=C(CC)Nc2ccccc2N=C1N,-4.65%
16,CCc1cc2c(SCC(=O)Nc3ncc(Cl)c(C)c3Cl)ncnc2s1,12.8%
17,CCSc1nsc(NC(=O)Nc2cccc(C(C)=O)c2)n1,17.5%
18,COc1ccccc1CCNC(=O)C1CCN(c2nc(C)cc(C)n2)CC1,1.51%
19,Cc1cc(C)nc(NC(=S)N2CCN(c3ccc(C(F)(F)F)cn3)CC2)c1,22.9%
20,CCn1ccnc1CN(C)C(=O)c1cc(COc2ccc(Cl)cc2OC)on1,-30.8%
21,C[C@@H]1CN([C@@H](C)CO)C(=O)c2cccc(NC(=O)Nc3cccc4ccccc34)c2O[C@H]1CN(C)S(=O)(=O)c1ccccc1F,11.9%
22,O=C(CCS(=O)(=O)c1ccccc1)Nc1ccc(Cl)c(Cl)c1,-30.7%

row,Compound,inhibition
1,COc1ccc(NS(=O)(=O)c2cc(NC(=O)c3ccc(S(=O)(=O)N(C)C)cc3)ccc2N2CCOCC2)cc1,9.06%
2,Cc1ccc(C)c(N2CCN(C(=O)CCCCCn3c(=S)[nH]c4ccc(N5CCOCC5)cc4c3=O)CC2)c1,44.7% (active)
3,COC(=O)c1ccc(C(=O)NC2CC(C)(C)Cc3c2cnn3-c2ccc(F)cc2)nc1 (stereo not drawn),-4.63%
4,C=CCN1C(=O)[C@@H](CC(=O)N2CCN(C(=O)OCC)CC2)[C@]2(C(=O)OCC)CCCCC/C=C/12,3.11%
5,Cc1nn(C(C)C(=O)N2CCOCC2)c(=O)c2nn(-c3ccccc3)c(C)c12 (stereo not drawn),6.72%
6,CN(Cc1cccnc1)C(=O)c1cc(COc2ccc3ncccc3c2)on1,64.7% (active)
7,CCn1c(CNC(=O)c2cc(OC)c(OC)c(OC)c2)cc2cc(C)ccc21,41.5% (active)
8,COc1cccc(CNc2nc3cc(-c4csc5ccccc45)sc3c(=O)n2C)c1,5.09%
9,COc1ccc(CN2CCOC2=O)cc1OC,12.6%
10,CC(CCN1CCC(C(O)(c2ccccc2)c2ccccc2)CC1)Oc1ccc([N+](=O)[O-])cc1Cl (stereo not drawn),10.1%
11,O=C(N1CCOCC1)N1CC[C@H]2[C@H](CCCN2Cc2ccc(F)cc2)C1,6.77%
12,O=C(NCCC1=CCCCC1)C1CCN(S(=O)(=O)c2ccc(Cl)s2)CC1,8.27%
13,CCOC(=O)[C@]12CCCCC/C=C\1N(Cc1ccc(OC)cc1)C(=O)[C@H]2CC(=O)NCCCN1CCCC1=O,1.89%
14,COC(=O)[C@]12C[C@H](CC(=O)N3CCN(C(=O)C4CC4)CC3)C(=O)N(CCC3=CCCCC3)C1=C[C@H](C(C)C)O[C@@H]2C1CC1,5.77%
15,CC(C)(C)NC(=O)C(c1cccnc1)N(C(=O)c1cnco1)c1ccc(C(C)(C)C)cc1 (stereo not drawn),36.4%
16,CCCCC(=O)N[C@@H]1CC[C@@]23CCCN2C(=O)CCC[C@H]3[C@H]1C,-2.57%
17,O=C(Nc1ccc(Br)cn1)C1CCN(S(=O)(=O)c2cccs2)CC1,48.1% (active)
18,CC(C)OCCCNc1ncnc2c1[nH]c1ccc(F)cc12,62.2% (active)
19,Clc1ncn(CCOc2ccccc2)c1Cl,6.16%
20,CCC(CO)Nc1cccc2c1S(=O)(=O)N(Cc1cn(Cc3ccccc3C(F)(F)F)nn1)Cc1ccccc1O2 (stereo not drawn),-2%
21,COc1ccc(-c2nnc(SCC(=O)c3ccc4c(c3)OCCO4)o2)cc1,17.8%
22,CC(=O)Nc1ccc(S(=O)(=O)N2CCC(C(=O)NC3CC3)CC2)cc1,-8.71%

row,Compound,inhibition
1,Cc1ccc(NC(=O)CN(C)Cc2ccc(F)cc2)c([N+](=O)[O-])c1,-11.4%
2,O=C(CNC(=O)c1ccccc1)OC(C(=O)Nc1cc([N+](=O)[O-])ccc1F)c1ccccc1 (stereo not drawn),1.21%
3,CN(C(=O)c1cccc(NC(=O)Cc2cccc(NC(=O)C3CCCN(C(=O)C4CC4)C3)c2)c1)C1CCC1 (stereo not drawn),2.2%
4,O=C(c1c(F)cccc1F)N1CCN(S(=O)(=O)c2ccc3c(c2)OCCO3)CC1,38.1% (active)
5,Oc1ccc(/C=C/c2c(F)cccc2F)c2cccnc12,14.9%
6,O=C(Nc1cc(Cl)cc(Cl)c1)OCCN1CCCC12CCC(c1ccccc1)CC2 (stereo not drawn),2%
7,CCOC(=O)C1C(=O)C=C(c2ccc(OC)cc2)CC1c1ccco1 (stereo not drawn),-3.88%
8,O=C(Nc1ccc(N2CCOCC2)c(Cl)c1)c1ccc(S(=O)(=O)N2CCOCC2)cc1,6.88%
9,O=C(CSc1nc2ccccc2nc1N1CCCCC1)N1CCN(S(=O)(=O)c2cccc([N+](=O)[O-])c2)CC1,-2.12%
10,O=C(NCCCc1ccccc1)[C@H](Cc1ccccc1)NC1(C(=O)NCCc2c[nH]c3ccccc23)CCC1,7.14%
11,COC(=O)[C@]12C[C@H](CC(=O)NCCc3ccccc3OC)C(=O)N(Cc3ccco3)C1=C[C@H](C(C)C)O[C@@H]2C1CC1,3.03%
12,COc1ccc(S(=O)(=O)N2CCCCC2)cc1NC(=O)C1CC(=O)N(c2ccc3c(c2)OCCO3)C1 (stereo not drawn),0.74%
13,COC(=O)CC1CCc2cc(C)cc(C(CC(C)C)NC(=O)[C@H](CC(C)C)NC(=O)OCc3ccccc3)c2O1 (stereo partly drawn),5.51%
14,C[C@H](C(=O)N(C)c1ccccc1)[C@@H](O)c1ccc2ccccc2c1,10.2%
15,COc1cccc(CSc2nnc(-c3cccnc3)n2Cc2ccccc2)c1,14.1%
16,CCN1/C(=C\c2ccc3ccccc3[n+]2CC)Sc2cc(C)ccc21,73% (active)
17,Cc1ccc(-c2cn3cc(C)ccc3n2)cc1,73% (active)
18,COc1ccc(C(=O)CSc2nnc(-c3cnccn3)n2-c2ccc(C)cc2)cc1,3.51%
19,COc1ccc(C(=O)Nc2ccccc2C(=O)N/N=C/c2ccc(O)c(OC)c2)cc1,77.1% (active)
20,C=CCNc1ncnc2ccc(Br)cc12,48.3% (active)
21,O=C(c1ccco1)N(Cc1nc2ccccc2c(=O)[nH]1)C1CCCC1,-0.35%
22,COC(=O)c1cc(S(=O)(=O)N2CCN(c3ccccc3C)CC2)cn1C,10.7%
